Results reported in PubChem BioAssay.
Calls of active or inactive are those of the source.

Tested on: Neuregulin-1 EGF-like domain
Assay: small molecules binding NRG1 EGF domain – biochemical, small-molecule microarray, 635 nm fluorescence, primary screen (AID 1081);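 also: binding of the protein to compounds printed on small-molecule microarray slides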
Conditions: higher = more signal
Compound `CC=CC1=C(CO)[C@H](O)[C@H]2O[C@H]2[C@H]1O` has a composite z-score of 0.583. `COc1ccc(COC(=O)NN=C2C[C@@H](O)[C@@H](O)[C@@H]3[C@@H]4C(=O)N(Cc5ccc6c(c5)OCO6)C(=O)[C@@H]4CC[C@@H]23)cc1` showed a composite z-score of 0.146. Compound `CN1C(=O)C2C=CC(C(O)c3ccc(I)cc3)N(NC(=O)OC(C)(C)C)C2C1=O` (centres undefined) has a composite z-score of 1.38. In the case of `COc1ccc(COC(=O)NN=C2C[C@@H](O)[C@@H](O)[C@@H]3[C@@H]4C(=O)N(c5ccc(F)cc5F)C(=O)[C@@H]4CC[C@@H]23)cc1`, the composite z-score is reported as -1.13. Compound `CCOC(=O)[C@H](CC(C)C)NC(=O)CCC1CC(OC(=O)NCCc2ccc(F)cc2)CC2(CCCC(COC(=O)NCc3ccccc3)O2)O1` (some centres undefined) has a composite z-score of 1.28.

Tested on: not listed separately
Assay: FRG1 expression reporter modulators in myotubes – cell-based, C2C12 myotubes, firefly/Renilla luciferase, luminescence, FRG1 inhibition for FSHD, primary screen (AID 1084)
Conditions: FRG1 promoter luciferase, higher = more signal, called active from +8 up or from −8 down
In the case of `C[C@@H]1CCC2C(=O)N(Cc3ccccc3)C[C@@H](O)CN2[C@H]1c1ccc(Br)cc1` (some centres undefined), the z-score is reported as -0.765 (inactive). With `CCOC(=O)CCN1C(=O)[C@H]2[C@H]3[C@H](O)[C@H](O)CC(=O)[C@H]3CC[C@H]2C1=O` the z-score was 0.639 (inactive). For `C#CCCCON=C1C[C@@H](O)[C@@H](O)[C@@H]2[C@@H]3C(=O)N(CCC(=O)OCC)C(=O)[C@@H]3CC[C@@H]12`, the z-score was 0.665 (inactive). For `O=C1[C@H]2[C@H]3[C@H](O)[C@H](O)CC(=NOCc4ccccc4)[C@H]3CC[C@H]2C(=O)N1C[C@@H]1CCCO1`, the z-score was -0.187 (inactive). With `C#CCCCON=C1C[C@@H](O)[C@@H](O)[C@@H]2[C@@H]3C(=O)N([C@@H](C)c4ccccc4)C(=O)[C@@H]3CC[C@H]12` the z-score was 0.548 (inactive). For `CCOC(=O)[C@H](Cc1ccccc1)NC(=O)CCC1CC(OC(=O)NCc2ccc3c(c2)OCO3)CC2(CCCC(COC(=O)NCc3cccc(C(F)(F)F)c3)O2)O1` (some centres undefined), the z-score was -0.0878 (inactive). For `C=CC[C@@H]1C=C[C@H](ON=C(C)CCN2CCc3nc(CC)c(CC)cc3C2)[C@@H](CO)O1`, the z-score was 2.55 (inactive). For `O=C1C2C=CC(C(O)c3ccc([N+](=O)[O-])cc3)N(Nc3ccc([N+](=O)[O-])cc3)C2C(=O)N1c1ccccc1` (centres undefined), the z-score was -0.164 (inactive). For `CC(C)[C@H](NC(=O)OC(C)(C)C)[C@@H](O)CC(=O)OC(C)(C)C`, the z-score was 0.0293 (inactive). With `NCCCCCNC(=O)[C@@H]1C[C@@H]2C(=O)N3CCC[C@H]3C(=O)N2[C@@H]1c1cccc(OCCO)c1` the z-score was 0.76 (inactive). For `COC(=O)CC=C[C@H](C)[C@@H](OCc1ccccc1Br)C(C)C`, the z-score was -0.749 (inactive). In the case of `COc1ccc([Si](C)(C)[C@H]2[C@H](CCO)O[C@@]3(C(=O)N(Cc4cccc(NC(=O)[C@H](C)O)c4)c4ccccc43)[C@@H]2C)cc1`, the z-score is reported as -2.68 (inactive). In the case of `CCOC(=O)CCN1C(=O)[C@H]2[C@H]3[C@H](O)C=CC(=O)[C@@H]3CC[C@H]2C1=O`, the z-score is reported as -0.451 (inactive). With `CCN1C(=O)[C@H]2[C@H]3[C@H](O)[C@H](O)CC(=NOC[C@@H](C)[C@H](OCc4ccccc4)C(C)C)[C@@H]3CC[C@H]2C1=O` the z-score was 0.199 (inactive). With `CO[C@H]1COC(=O)[C@H](C)COC(=O)CC=C[C@@H](C)[C@H](OC)COC(=O)CC=C[C@@H]1C` the z-score was 0.847 (inactive). With `C=C(CCCC)C(=O)CC[C@@H](OC(C)=O)c1cccc(OCCO)c1` the z-score was -3.56 (inactive). For `C[C@H](c1ccccc1)N1C(=O)[C@H]2[C@@H]3C(=CC[C@H]2C1=O)C(=O)[C@H]1O[C@H]1[C@H]3O`, the z-score was 14.4 (active). For `CC(C)CON=C1C[C@@H](O)[C@@H](O)[C@@H]2[C@@H]3C(=O)N(C[C@@H]4CCCO4)C(=O)[C@@H]3CC[C@H]12`, the z-score was -0.267 (inactive). In the case of `CCOC(=O)C1=CC[C@H]2C(=O)N(CC)C(=O)[C@@H]12`, the z-score is reported as 0.937 (inactive). In the case of `C#CCCCON=C1C[C@@H](O)[C@@H](O)[C@@H]2[C@@H]3C(=O)N(c4cccc(Oc5ccccc5)c4)C(=O)[C@@H]3CC[C@@H]12`, the z-score is reported as 0.407 (inactive). For `CC(CCN1CCc2nc(-c3ccccc3)c(-c3ccccc3)cc2C1)=NOC(C)CN1CCCCc2nc(C)c(C)cc21` (centres undefined), the z-score was 1.1 (inactive). With `CCOC(=O)[C@H](CC(C)C)NC(=O)CCC1CC(OC(=O)NCc2cccc3ccccc23)CC2(CCCC(COC(=O)NCCc3ccccc3OC)O2)O1` (some centres undefined) the z-score was 0.0171 (inactive). For `COc1cccc([C@@H]2Oc3ccc(Br)cc3C(=O)[C@H]2O)c1`, the z-score was 3.62 (inactive). For `CS(=O)(=O)CCOC(=O)C1=CC(CCCO)=CC(c2cccs2)N(Cc2cccc(OC(F)(F)F)c2)C=C1C(=O)OCCS(C)(=O)=O` (centres undefined), the z-score was -0.176 (inactive).
